HT1080NT lethal: kills 2HG-producing HT-1080-NT fibrosarcoma cells | Potency, µM (doses to about 46.1 µM), for the others: at the top dose activity, negative = less viability, hits mostly cytotoxic | HT-1080-NT fibrosarcoma viability, CellTiter-Glo ATP luminescence, 48 h | 360,000 tested, 1.6% active;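 further: NT is the 2HG producing partner of a matched IDH1 knockdown line; 0% = DMSO-treated cells and -100% = media-only wells without cells; nearly all actives have a fitted effect of over 55% in size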
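Read-out is CellTiter-Glo luminescence after 10 minutes at room temperature, following 48 hours' compound treatment of HT-1080-NT cells (750 cells/well, RPMI, 5% FBS, 37 degrees C).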
KB-3-1 cytotox: KB-3-1 parental cell cytotoxicity | KB-3-1 viability, CellTiter-Glo ATP luminescence, 72 h | Potency, µM (titrated, usually from 46.1 µM), usual class: cytotoxic | 400,000 tested, 1.4% active | AID 1347075; further: on the % scale 0 is the no-effect control and ±100 the full control effect; nearly all actives have a fitted effect of over 60% in size
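Luminescent ATP read-out (CellTiter-Glo) measures survival of drug-naive KB-3-1 cells after 72 h compound exposure at 37 °C. Titration series was screened from lowest to highest concentration, with DMSO vehicle plates as background controls.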
KB-V1 cytotox: KB-V1 MDR subline cytotoxicity; 400,000 tested, 3.4% active; KB-V1 MDR cells viability, CellTiter-Glo, 72 h; Potency, µM (top dose mostly 46.1 µM), actives largely listed as cytotoxic; AID 1347076; further: on the % scale 0 is the no-effect control and ±100 the full control effect; nearly all actives have a fitted effect of over 60% in size
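Cells of the MDR subline KB-V1 are plated, dosed with compound at multiple concentrations, and incubated 72 h at 37 degrees C; CellTiter-Glo is then added and luminescence read after 10 min.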
HT1080 IDH1KD tx: HT-1080 IDH1 knockdown cell toxicity (counter line); AID 686971; Potency, µM (doses to about 46.1 µM), without a hit: top-dose activity, negative = toxicity, most hits filed as cytotoxic; HT-1080 IDH1 knockdown viability, ATP luminescence, 48 h; 360,000 tested, 2% active;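 further: 0% = DMSO wells and -100% = cell-free medium wells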
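Knockdown cells (IDH1KD HT-1080) received compounds 2 h after plating at 750 cells/well and were kept 48 h at 37 °C in 5% FBS RPMI. A CellTiter-Glo luminescence read gave % activity for curve fitting.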
ATXN2 expr inh: inhibitors of ATXN2 expression | HEK-293 ATXN2-luciferase reporter, luminescence, 24 h | Potency, µM (highest dose often 57 µM), for inactives: at the top dose activity change, negative = inhibition, most hits filed as inhibitors | 360,000 tested, 0.72% active; further: on the % scale 0 is the no-effect control and ±100 the full control effect; nearly all actives have a fitted effect of over 55% in size
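qHTS (up to 57 uM final) was run with 24 h compound exposure of reporter cells at 37 °C. Each well was multiplexed: SteadyGlo luminescence measured ATXN2-luciferase expression after a fluorogenic Gly-Phe-AFC viability readout (25 uM final).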
S2 tox: cell viability loss in ATXN counter-screen. Potency, µM (series often up to 56.7 µM), actives largely listed as cytotoxic. 400,000 tested, 0.49% active. S2 cells (HEK-293 line with an ATXN2-luciferase reporter) viability, CellTiter-Fluor protease fluorescence, 24 h; further: nearly all actives have a fitted effect of over 40% in size
* = called active by the depositor; i = inactive; ? = inconclusive; · = no result shown; [ ] = another dose, or the depositor's remark. The list is not random: actives were taken first. Their share in the collection is about 6.2%. The call rests on the fitted dose curve; in most records, active means well fitted curve in the direction sought with a large enough effect; inconclusive means small, poorly fitted or top-dose-only effect, or another doubt; inactive means no such curve, though single readings can be large; an effect the other way counts as inactive or inconclusive. Potency means the concentration at half of the fitted maximal effect.

SMILES	HT1080NT lethal	KB-3-1 cytotox	KB-V1 cytotox	HT1080 IDH1KD tx	ATXN2 expr inh	S2 tox
COc1cc2[nH]c3c(N4CCN(c5ccccn5)CC4)ncnc3c2cc1OC	23.1µM*	i	?	?	-8.5%	?
Cc1ccc(-c2csc(=Nc3ccccc3)n2Cc2ccc3c(c2)OCO3)cc1	·	i	i	·	35.7%	i
Clc1ccccc1-c1nc2nc3ccccc3nc2n1-c1ccc2c(c1)OCO2	3.6%	i	9.2µM*	0.0%	-8.1%	?
Cc1ccc(NS(=O)(=O)c2cc3[nH]c(=O)c(=O)[nH]c3cc2C)cc1N(C)C	·	i	i	·	15.2%	i
Cc1ccc(CN2CCC(Oc3cccc(C(=O)N(C)CCN(C)C)c3)CC2)cc1C	?	i	i	20.6µM*	-17.8%	i
COc1ccc2cc1Oc1ccc(cc1)C[C@H]1c3c(cc(OC)c4c3Oc3c(ccc5c3[C@H](C2)N(C)CC5)O4)CCN1C	-3.1%	i	?	-2.0%	-3.1%	?
O=C(N/N=C/c1cccc2ccccc12)c1ccncc1	5.5%	i	?	6.3%	·	i
Cc1cccc(CSc2nc3c(c(=O)[nH]2)CCCC3)c1	6.8%	i	i	1.9%	-4.1%	i
CCC(C)[C@H](NC(=O)NCc1ccc(Cl)cc1)C(=O)OC (some centres not stated)	-4.8%	i	20.6µM*	0.1%	-3.0%	i
C=CC(=O)Nc1cccc(Nc2nc(NC3CCC(N(C)C)CC3)nc3c2ncn3C(C)C)c1 (configuration not stated)	·	·	·	·	0.0306µM*	·
COc1ccc(NCC(=O)N/N=C/c2c(C)nn(Cc3ccccc3)c2Cl)cc1	6.0%	i	11.6µM*	10.7%	-0.7%	i
Cn1c2ccccc2c2ncn(CCC3=CCCCC3)c(=O)c21	-16.8%	i	16.4µM*	-18.9%	29.6%	i
CC1(C(=O)N2CCCCC2)CCN1C(=O)C1(c2ccccc2)CC1 (configuration not stated)	?	i	i	16.1%	-4.9%	i
O=C(Nc1nnc(-c2ccc3c(c2)CCCC3)o1)c1ccc(Cl)cc1Cl	?	?	i	-29.2%	?	39.8µM*
C[C@@H]1CC2=C(C(=O)OC(C)(C)O2)[C@H](c2ccc(F)cc2)O1	10.2%	i	i	18.7%	3.8%	i
NC(N)=N/N=C/c1ccc(OCc2ccc(Cl)cc2)cc1	15.8µM*	i	20.6µM*	?	?	31.6µM*
O=C(c1ccc2c(c1)N(Cc1ccccc1)C(=O)c1ccccc1S2)N1CCCC1	9.3%	i	2.31µM*	1.7%	-13.6%	i
C=C(C)COc1ccc(-c2[nH]ncc2-c2ccc(Br)cc2)c(O)c1	14.6µM*	5.8µM*	11.6µM*	23.1µM*	?	?
CCCc1ccc(C(=O)CCC(=O)NNC(=O)c2ccncc2)cc1	9.5%	10.3µM*	?	13.6%	8.6%	i
Cc1cccc(NC(=O)c2ccc(COc3ccc4ccccc4c3)o2)n1	-7.3%	i	i	-12.0%	34.1%	i
CC1CCc2c(sc3nc(C4CC4)nc(N4CCN(C(=O)c5ccco5)CC4)c23)C1 (configuration not stated)	?	?	?	23.1µM*	?	?
O=C(Nc1cnccn1)c1ccncc1	-1.7%	i	i	-10.8%	-0.2%	i
O=C1NC(=O)C(c2ccccc2)(c2ccccc2)N1S(=O)(=O)c1ccccc1	0.4%	i	i	1.9%	·	i
CCOC(=O)c1ccc(NC(=O)CC2C(=O)N(c3ccc(F)cc3)C(=O)N2CCC(C)C)cc1 (configuration not stated)	5.5%[9.24 µM]	20.6µM*	?	?	16.2%	i
Cn1c(NCCN2CCCC2)nc2cc(-c3ccccc3)sc2c1=O	?	i	i	13µM*	?	i
SMILES	HT1080NT lethal	KB-3-1 cytotox	KB-V1 cytotox	HT1080 IDH1KD tx	ATXN2 expr inh	S2 tox
CC(=O)Nc1ccc(NC(=O)c2nc(S(=O)(=O)Cc3cccc(C)c3)ncc2Cl)cc1	9.2µM*	5.17µM*	?	5.8µM*	?	?
CCC(C)NCCCOc1ccc(Cl)cc1C(C)(C)C (configuration not stated)	-7.8%	i	?	-15.7%	-4.7%	i
CCNC(=O)c1cc(NC(=O)COC)cc2nc(-c3ccncc3)n(C)c12	·	·	·	·	·	i
CN(CC(=O)Nc1cccc(F)c1)C(=O)c1cc(-c2cccs2)nn1-c1ccccc1	-5.3%	i	?	-11.7%	-9.1%	i
Cc1ccc(C2=NN(S(=O)(=O)c3ccccc3)C(c3ccccc3O)C2)cc1 (configuration not stated)	18.4µM*	i	?	?	·	i
CCC(=O)N1CCN(c2cc(N3CCCC3)c(F)cc2[N+](=O)[O-])CC1	-2.2%	i	?	?	·	i
O=C(COc1cccc(Br)c1)Nc1ccc(Cl)c(S(=O)(=O)N2CCOCC2)c1	16.4µM*	i	?	-10.1%	?	?
Cc1nc2c(c(C)nn2-c2ccccc2)c(C)c1CCC(=O)Nc1ccc(F)cc1	·	i	i	·	-1.7%	?
Cc1ccccc1OCc1nc2ccc(S(=O)(=O)N3CCOCC3)cc2[nH]1	-9.0%	i	20.6µM*	1.6%	-4.1%	i
O=C(N/N=C/c1ccc(O)c2ncccc12)c1cccc(Br)c1	23.1µM*	2.59µM*	?	18.4µM*	?	?
CC(=O)N1N=C(c2ccncc2)CC1c1ccccc1O (configuration not stated)	8.2%	?	i	6.0%	-26.2%	i
CCSc1ncc(Cl)c(C(=O)Nc2ccccc2)n1	3.9%	i	?	-9.6%	16.1%	i
CCn1c(=O)cc(SCC(=O)N2CCOCC2)c2ccccc21	-0.2%	i	?	-28.5%	17.2%	i
C[C@H](O)[C@@H]1C(=O)N2CCc3ccc(-c4ccccc4)cc3[C@@H]2C[C@@H]1N(C)C(=O)c1ccco1	-13.8%	i	i	-12.0%	5.0%	i
CCNC(=O)C1(C)CCCN1C(=O)c1ccc(-c2ccccc2)cc1 (configuration not stated)	?	i	i	20.8%	8.4%	i
CCCCCC1CCC(C(=O)NNC(=S)NCC)CC1 (configuration not stated)	6.31µM*	?	14.6µM*	3.16µM*	-9.0%	i
O=C(CN1CCCN(S(=O)(=O)c2ccc(Br)s2)CC1)Nc1ccc(Cl)cc1	?	?	i	17.8µM*	?	i

Screening results (PubChem)
